Experimental data taken from the supplement of paper PMC6555819.

Legend:
Experiment in all cases: PBM binding z-score (relative to random genomic background probes); higher = stronger binding; sequences stand for … in GC…GCGATTGACAGCGTAGAATGAAGG
[1] = system: PPARg:RXRa DBDmut IVT, anti-RXR (DBD mutation: RXRa K156A/R161A, NR concentration 270 nM, RXRa partner concentration 90 nM)
In short: (§1)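 Custom Agilent 4×180K protein-binding microarrays carried double-stranded probes, each with a 34-nt variable region. These regions held direct-repeat seeds, single-nucleotide variants, half-site ablations and random human genomic background sequences. Ligand-free nuclear receptor dimers were incubated on the arrays for 1 h, antibodies against each partner (one per run) detected binding, and scanned fluorescence was regression-normalized. Binding z-scores take the random background probes as reference.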

[2] = system: PPARg:RXRa IVT, anti-PPARg (NR concentration 270 nM, RXRa partner concentration 90 nM)
In short: as §1

[3] = system: PPARg DBDmut:RXRa IVT, anti-PPARg (DBD mutation: PPARg1 K132A/R137A, NR concentration 270 nM, RXRa partner concentration 90 nM)
In short: as §1

[4] = system: PPARg DBDmut IVT, anti-PPARg (DBD mutation: PPARg1 K132A/R137A, NR concentration 270 nM)
In short: as §1

[5] = system: PPARg homodimer (NR concentration 180 nM)
In short: as §1

[6] = system: PXR:RXRa (NR concentration 270 nM, RXRa partner concentration 90 nM)
In short: as §1

[7] = system: PXR homodimer (NR concentration 270 nM)
In short: as §1

[8] = system: RARa:RXR (NR concentration 270 nM, RXRa partner concentration 90 nM)
In short: as §1

[9] = system: RARa homodimer (NR concentration 270 nM)
In short: as §1

[10] = system: RARb:RXRa (NR concentration 270 nM, RXRa partner concentration 90 nM)
In short: as §1

[11] = system: RARb homodimer (NR concentration 270 nM)
In short: as §1

[12] = system: RARg:RXRa (NR concentration 270 nM, RXRa partner concentration 90 nM)
In short: as §1

[13] = system: RARg homodimer (NR concentration 270 nM)
In short: as §1

[14] = system: RXRa DBDmut IVT, anti-RXR (DBD mutation: RXRa K156A/R161A, NR concentration 90 nM)
In short: as §1

[15] = system: RXRa homodimer (NR concentration 180 nM)
In short: as §1

[16] = system: THRa:RXRa (NR concentration 90 nM, RXRa partner concentration 90 nM)
In short: as §1

[17] = system: THRa homodimer (NR concentration 90 nM)
In short: as §1

[18] = system: VDR homodimer (NR concentration 270 nM)
In short: as §1

Sequence	PBM binding z-score [1]	PBM binding z-score [2]	PBM binding z-score [3]	PBM binding z-score [4]	PBM binding z-score [5]	PBM binding z-score [6]	PBM binding z-score [7]	PBM binding z-score [8]	PBM binding z-score [9]	PBM binding z-score [10]	PBM binding z-score [11]	PBM binding z-score [12]	PBM binding z-score [13]	PBM binding z-score [14]	PBM binding z-score [15]	PBM binding z-score [16]	PBM binding z-score [17]	PBM binding z-score [18]
ATCTCTAGGTAACCAAGTTCAGTAAATGCCGAAC	3.43	2.97	1.54	2.29	1.32	2.05	1.79	1.07	0.775	1.2	1.71	0.886	0.809	1.13	0.802	1.67	1.07	2.48
CCGAGTAGGTCATGGGGCATTCAGGCAACGGTGA	5.78	6.73	0.331	-0.486	2.5	2.15	-0.103	3.58	0.815	3.78	3.25	4.34	4.44	0.881	3.87	2.45	0.499	0.642
TGAATGAGGTTAAAGATTAGGGAACGTGGCGTCG	2	2.99	1.53	0.276	0.705	1.33	0.337	1.98	0.424	1.97	0.481	1.91	1.29	1.09	2.89	2.37	0.417	0.533
GGAACGAGGGCATTCGAGTTGATCGCATGGCGAT	3.31	1.97	-0.808	-0.537	-0.069	3.96	1.47	0.882	-1.16	1.68	0.71	1.11	1.52	3.18	0.775	3.44	-0.598	3.38
CCTAGTTCGTCAAGGTCACACACGCTATAGGTAC	1.21	2.33	1	1.24	4.18	5.38	10.4	4.97	2.49	4.37	4.36	4.84	4.77	4.16	4.74	4.39	4.47	6.91
ATCTCTAGGTAAAATTTCAGTGAATCCCGAGGAT	1.67	1.35	0.773	1.87	0.138	-0.0385	-0.0342	0.0546	0.744	0.377	-0.0962	0.558	0.537	0.113	0.367	0.328	0.331	-0.51
ATCTCTAGGTAACAAGTTCAGTGGAAGAGAGGAC	3.2	3.02	0.956	1.34	1.43	1.66	1.48	1.15	1.39	1.8	1.89	1.22	1.25	1.13	0.888	1.56	1.13	2.02
TCAGACAGGTGAAGCTAACTCAGGTACGCAGTCG	2.31	0.713	0.0407	-0.303	0.616	0.0875	0.111	0.285	0.225	0.749	0.0204	0.241	0.351	0.962	0.617	0.525	-0.351	-0.124
AGAATGAGGTTATTAAGATCAGGGACTTGCGGTC	3.54	2.69	0.364	0.0807	0.911	1.15	0.684	1.36	0.425	1.37	0.973	1.12	0.814	1.92	1.82	2.09	0.617	1.36
ATCTCTAAGTAAAGATAGTTCAGTGAATGCAAAT	0.013	-0.072	0.975	1.08	1.3	0.808	0.715	1.08	1.41	0.426	0.667	0.945	0.889	0.232	0.538	0.429	-0.328	0.578
TCTTGTAGATCAGGAGGTTAAGAAAGCTGGCCAA	1.51	0.654	0.143	-0.244	0.0785	0.352	-0.154	0.854	-0.318	0.586	0.528	0.46	0.00207	0.445	1.29	0.711	-0.548	-0.308
CAAACTAGGTCGCCGGAAGGTCAAAGTCCGCATG	6.5	6.56	2.57	0.739	3.61	4.72	0.959	5.67	0.693	3.94	4.43	6.47	4.32	1.22	4.39	3.68	1.44	2.39
GTACCAAGGTGAATAGGTTGTTGATGAGTAGGCG	1.75	2.2	0.246	0.502	0.999	0.105	0.241	0.634	1.32	1.36	0.824	1.07	0.763	0.247	0.717	1.55	0.782	0.391
AGAACGTGGGCAATGAGTTGATAGCACGGGTGGC	-0.374	-0.0857	-0.361	-0.494	-0.516	-0.399	-0.204	-0.5	-0.521	-0.261	-0.41	-0.369	-0.147	-0.174	0.0338	-0.628	-0.889	0.376
GCTCGGAGGTCAAGGTCAGAGCTTTGTCCGTAGA	3.94	4.68	-0.342	-0.512	4.12	5.61	1.32	6.17	2.29	5.37	5.13	7.02	7.59	3.19	7.07	4.24	2.72	3.21
CCGACTGGGGCAAGGTTACCACAACGCACAGCCA	3.33	3.56	0.0122	-0.719	-0.214	0.24	-0.209	0.76	0.366	1.61	1.53	1.13	1.45	-0.491	1.12	1.31	0.612	-0.211

Sequence	PBM binding z-score [1]	PBM binding z-score [2]	PBM binding z-score [3]	PBM binding z-score [4]	PBM binding z-score [5]	PBM binding z-score [6]	PBM binding z-score [7]	PBM binding z-score [8]	PBM binding z-score [9]	PBM binding z-score [10]	PBM binding z-score [11]	PBM binding z-score [12]	PBM binding z-score [13]	PBM binding z-score [14]	PBM binding z-score [15]	PBM binding z-score [16]	PBM binding z-score [17]	PBM binding z-score [18]
CCGACTGGGGCAAGGTTACCTTAACGCACAGCCA	3.34	3.76	-1.05	-0.772	0.376	0.303	-0.595	0.858	-0.882	1.63	1.27	0.881	1.11	-0.49	1.1	2.07	1.66	-0.391
CCTTACGGGACAAGGTTATAGCACGGGTGGTACG	-0.648	0.0765	-0.507	-0.996	0.819	0.699	0.148	1.01	0.441	0.996	1.07	1.07	0.894	-0.464	1.35	1.08	0.341	0.555
GATACAGGGTCAGGTAGAGGCCAGAGTATGGAAA	0.739	2.45	0.9	0.631	2.28	2.96	0.741	3.47	1.29	4	3.48	6.43	4.46	0.77	4.13	3.18	0.846	1.25
ATATGGAGGTTATCGGGTCATTCAGTTTGCGCAT	4.66	4.91	1.95	1.8	2.89	4.61	8.4	4.75	1.62	3.26	3.56	4.27	3.28	2.19	4.9	3.71	3	4.69
ACTAGGAGGCCAAGTTTGGGTCACTCAAACAAAG	1.22	1.95	-0.886	-1.06	1.15	1.22	0.347	1.83	0.176	2.43	2.66	3.46	2.56	0.0297	1.08	2.74	1	0.935
CCGACTGGGACAGAAAGGTTACCATACCATCCGG	0.593	1.09	-0.448	-0.875	1.09	1.01	0.0178	1.63	-0.302	1.47	2.12	1.37	0.963	-0.641	1.61	1.19	-0.195	-0.17
TAGCCTAGGTCAGATCGCGCCAGTATACGCTATA	0.721	1.46	-0.73	0.133	0.207	0.262	-0.578	0.7	-0.794	2.95	1.68	2.64	3.2	-0.216	1.22	1.61	0.165	-0.0657
GCTTGTAGGTCAAGGTTAAGAAAGACTAAGCTAA	7.82	8	2.05	1.01	1.99	2.52	0.226	3.43	1.18	4.32	3.22	4.98	5.18	1.26	4.8	2.91	0.735	0.622
ATCGAAAGGTCGTGAGGTGAGTATGCAGAAAGGC	0.289	2.19	1.46	1.35	1.5	2.98	-0.0975	4.43	0.592	4.01	3.26	4.63	4.17	1.02	5.27	3.56	1.71	0.782
AGAATGAGGTTAAGAACAGGGAAACAGAATACAT	2.35	2.23	1.48	0.955	0.811	1.13	0.635	1.61	0.514	1.87	1.14	1.96	1.4	0.678	2.42	2.25	0.727	0.533
CCTTACGGGTCACTGACAGGGTATAGCATTTGGA	2.63	3.31	0.282	0.192	1.91	2.87	-0.101	3.64	0.315	3.73	2.82	5.05	4.61	1.26	4.55	2.32	-0.0972	0.873
TCTTGTAGATCAACAGGAGGTTAAAAAAGATCGA	1.2	0.996	0.773	1.21	-0.0647	0.969	-0.197	0.92	0.296	0.47	0.404	0.947	0.461	0.247	0.896	0.886	-0.654	0.215
CCTCGGAGGACAAAAGGAGGTCAGAGCTGCCAGA	0.965	1.96	-1.11	-2.13	1.84	2.15	0.144	2.45	0.515	2.39	3.07	3.24	2.75	0.256	1.82	2.5	0.878	1.23
ATCTCTAGGTAACACGTTCAGTGAAAGAGAGGAC	3.45	3.05	1.75	1.04	0.135	0.0713	0.206	0.208	0.489	0.552	0.49	0.475	0.586	-0.0545	0.391	0.954	0.748	0.453
TCTGCTAGCTCAGTTGGTCAGCTAACGAGCTGCC	0.435	0.0097	-0.882	-0.216	-1.73	-0.874	-1.69	-0.998	-2.24	-0.575	-1.04	-0.955	-0.903	-0.192	-1.34	-1.6	-1.25	-1.56
